Assay results from PubChem BioAssay (NCI).
Values joined by “and” are separate entries in the source; they are usually repeats but may differ in a detail not shown here. Equal entries are not always repeated. About 79,000 compounds went through this panel and 15% of them were active in at least one assay; those are over-represented in the sample as a whole. A structure can be active in one record and inactive in another. Active and inactive are the calls of the source. Rule as the data show it: active = growth inhibition above about 70%; inactive = the rest.

Columns and labels:
[1] = NCI Yeast Anticancer Drug Screen. Data for the rad50 strain (AID 155);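 also: 0% = growth of vehicle-only cultures of the same strain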; conditions: S. cerevisiae rad50 strain growth inhibition, stronger effect = higher value
How it was run: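 Relative growth inhibition (compound vs vehicle) was measured in yeast with a defined repair-gene alteration.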

[2] = NCI Yeast Anticancer Drug Screen. Data for the mec2-1 strain (AID 157); conditions: S. cerevisiae mec2-1 strain, stronger effect = higher value
How it was run: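 Readout is yeast growth inhibition, normalised to vehicle-treated controls, in the mec2-1 strain exposed to compound.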

[3] = NCI Yeast Anticancer Drug Screen. Data for the sgs1 mgt1 strain (AID 161);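 also: 0% = growth of cultures given vehicle only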; conditions: S. cerevisiae sgs1 mgt1 strain, stronger effect = higher value
How it was run: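 Percent growth inhibition was derived by comparing compound-exposed mutant yeast with vehicle-exposed cultures. The strain carries alterations in DNA damage repair.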

[4] = NCI Yeast Anticancer Drug Screen. Data for the cln2 rad14 strain (AID 165);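 also: 0% = growth equal to vehicle treated cultures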; conditions: S. cerevisiae cln2 rad14 strain, stronger effect = higher value
How it was run: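 Relative to vehicle controls, growth inhibition of compound-treated cln2 rad14 yeast was recorded.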

[5] = NCI Yeast Anticancer Drug Screen. Data for the bub3 strain (AID 167); conditions: S. cerevisiae bub3 mutant strain, stronger effect = higher value
How it was run: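 Screening used yeast with an engineered genetic alteration affecting cell cycle control. Compound-exposed cultures were compared with vehicle cultures, and reduced growth was taken as inhibition.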

[6] = NCI Yeast Anticancer Drug Screen. Data for the mlh1 rad18 strain (AID 175); conditions: S. cerevisiae mlh1 rad18 strain growth inhibition, stronger effect = higher value
How it was run: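 Test agents were incubated with a yeast strain of defined genotype (DNA damage repair defect). Inhibition of growth was derived by comparison with vehicle-exposed cultures.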

[7] = at 5.0 µM (retest, dose inferred, filed as 0.5)
[8] = at 50.0 µM (retest, dose inferred, filed as 5.0)

Measured: growth inhibition

O=Nc1ccc(C=C2C(=O)C=CC2=O)cc1
active: [1]; [7] 94% | [1]; [8] 98% | [1]; at 50.0 µM 99.5% | [2]; [7] 99% | [2]; [8] 99% | [2]; at 50.0 µM 99.7% | [3]; [7] 94% | [3]; [8] 99% | [3]; at 50.0 µM 99.4% | [4]; [7] 72% | [4]; [8] 98% | [4]; at 50.0 µM 99% | [5]; [7] 84% | [5]; [8] 99% | [5]; at 50.0 µM 99.4% | [6]; [7] 97% | [6]; [8] 98% | [6]; at 50.0 µM 99.5%

CCN(CC)Cc1cc2[nH]c3c4ccc(Cl)cc4ncc3c2cc1OC (tested in a mixture with another compound)
64.3% (inactive) and 77.5% (active): [6]; at 50.0 µM
inactive: [1]; [7] 3% | [1]; at 50.0 µM 59.4% and 65% | [2]; [7] 2% | [2]; [8] 58% | [2]; at 50.0 µM 38.8% and 66% | [3]; [7] 0% | [3]; [8] 48% | [4]; [7] -2% | [4]; [8] 47% | [4]; at 50.0 µM -1.65% and 29.1% | [5]; [7] 4% | [5]; [8] 58% | [5]; at 50.0 µM 44.8% and 48.6% | [6]; [7] 3%
55.1% (inactive) and 74.2% (active): [3]; at 50.0 µM
active: [1]; [8] 71% | [6]; [8] 74%

O=C(c1ccc(Cl)cc1)C(O)c1ccc(Cl)cc1 (centres undefined)
inactive: [1]; [7] -2% and 10% | [1]; at 50.0 µM 34.2% | [2]; [7] -9% and -3% | [2]; [8] 14% and 35% | [2]; at 50.0 µM 12.4% | [3]; [7] -2% and 4% | [3]; at 50.0 µM 55.1% | [4]; [7] -8% and 7% | [4]; [8] 67% and 28% | [4]; at 50.0 µM 36% | [5]; [7] -10% and -1% | [5]; [8] 20% and 45% | [5]; at 50.0 µM 65.8% | [6]; [7] -6% and -12% | [6]; [8] 53% and 49% | [6]; at 50.0 µM 62.3%
27% (inactive) and 74% (active): [1]; [8]
active: [3]; [8] 79% and 82%

COC(=O)C1C(O)C(C)C(O)C(C)C=C(C)C2=C3C(=C(C)C(=O)c4c(O)c(c(C)c(OC(C)=O)c43)NC(=O)C(C)=C/C=C\C(C)C(O)C(C)C1O)OCO2 (centres undefined)
inactive: [1]; [7] -11% | [1]; [8] -37% | [1]; at 50.0 µM 53.1% and 5.45% | [2]; [7] -14% | [2]; [8] -42% | [2]; at 50.0 µM 22.1% and -8.55% | [3]; [7] -11% | [4]; [7] -10% | [4]; [8] 10% | [4]; at 50.0 µM 28.6% and 3% | [5]; [7] -31% | [5]; [8] -27% | [5]; at 50.0 µM 37.9% and 8.2% | [6]; [7] -36% | [6]; [8] -3% | [6]; at 50.0 µM 17.6% and 8.65%
90.2% (active) and -9.2% (inactive): [3]; at 50.0 µM
active: [3]; [8] 89%

CN(C)c1ccc(/C=C/c2cc[n+](C)c3ccccc23)cc1
89% (active) and 57% (inactive): [4]; [8]
81% (active) and 53% (inactive): [1]; [8]
inactive: [1]; [7] -3% and -12% | [2]; [7] 0% and -25% | [3]; [7] 3% and -10% | [4]; [7] -2% and -5% | [5]; [7] -3% and -17% | [6]; [7] -8% and -21%
active: [1]; at 50.0 µM 95.3% and 71.3% | [2]; [8] 93% and 83% | [2]; at 50.0 µM 97.9% and 86.2% | [3]; [8] 92% and 88% | [3]; at 50.0 µM 93.7% and 83.4% | [5]; [8] 85% and 83% | [5]; at 50.0 µM 97.5% and 82.8% | [6]; [8] 93% and 80% | [6]; at 50.0 µM 97.7%
96.6% (active) and 66.7% (inactive): [4]; at 50.0 µM

CCCCCCCCCCCCCCCC(=O)NCC[N+](C)(C)C
inactive: [1]; [7] 33% | [2]; [7] 52% | [3]; [7] 50% | [4]; [7] 10% | [5]; [7] 58% | [6]; [7] 36%
active: [1]; [8] 99% | [1]; at 50.0 µM 99.5% | [2]; [8] 100% | [2]; at 50.0 µM 99.7% | [3]; [8] 99% | [3]; at 50.0 µM 99.8% | [4]; [8] 99% | [4]; at 50.0 µM 99.2% | [5]; [8] 100% | [5]; at 50.0 µM 99.5% | [6]; [8] 99% | [6]; at 50.0 µM 99.6%

O=C(Nc1ccc(C(=O)O)c(O)c1)c1ccccc1
inactive: [1]; [7] -2% | [1]; [8] 40% | [1]; at 50.0 µM 1.35% and -5.6% | [2]; [7] -12% | [2]; [8] -26% | [2]; at 50.0 µM 0.7% and -0.4% | [3]; [7] 0% | [3]; [8] 0% | [3]; at 50.0 µM -20% and 3.05% | [4]; [7] -4% | [4]; [8] -5% | [4]; at 50.0 µM -26.9% and 14.5% | [5]; [7] 1% | [5]; [8] 6% | [5]; at 50.0 µM 15.7% and 12.3% | [6]; [7] -3% | [6]; [8] 6% | [6]; at 50.0 µM 8.1% and -3.2%

COc1cccc(NC(=S)N2CCCCC2)c1
inactive: [1]; [7] -158% | [1]; [8] -160% | [1]; at 50.0 µM 38.4% | [2]; [7] -51% | [2]; [8] -58% | [2]; at 50.0 µM -0.45% | [3]; [7] -69% | [3]; [8] -61% | [3]; at 50.0 µM -8.25% | [4]; [7] -69% | [4]; [8] -102% | [4]; at 50.0 µM -82.4% | [5]; [7] -60% | [5]; [8] -58% | [5]; at 50.0 µM 14.7% | [6]; [7] -132% | [6]; [8] -151% | [6]; at 50.0 µM 20.9%
